According to PubChem BioAssay (NCATS):
Results filed as inconclusive are left out. Activity calls are given as the source filed them. The call rests on the fitted dose curve; in most records, active means well fitted curve in the direction sought with a large enough effect; inconclusive means small, poorly fitted or top-dose-only effect, or another doubt; inactive means no such curve, though single readings can be large; an effect the other way counts as inactive or inconclusive.

Assays:
[1] = system: CRL-7250; assay: Cytotoxic Profiling of Annotated Libraries Using Quantitative High-Throughput Screening (AID 1296008); settings: Five cell lines viability, CellTiter-Glo ATP luminescence, 48-72 h; max response: stronger effect = lower value; further: nearly all actives have a fitted effect of over 60% in size; on max response: on the % scale 0 is the no-effect control and ±100 the full control effect
Procedure, shortened: (§1)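 Compounds were pin-transferred onto cells and incubated 48 or 72 hr at 37 degree Celsius, 95% humidity. CellTiter-Glo was added, plates sat 10 min at room temperature, then ATP-coupled luminescence was imaged as the viability read-out.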

[2] = system: HEK293; assay: as above; settings: Five cell lines viability, CellTiter-Glo ATP luminescence, 48-72 h; max response: stronger effect = lower value
Procedure, shortened: as §1

[3] = system: HaCat; assay: as above; settings: Five cell lines viability, CellTiter-Glo ATP luminescence, 48-72 h; max response: stronger effect = lower value
Procedure, shortened: as §1

[4] = system: KB-3-1; assay: as above; settings: Five cell lines viability, CellTiter-Glo ATP luminescence, 48-72 h; max response: stronger effect = lower value
Procedure, shortened: as §1

[5] = system: NIH3T3; assay: as above; settings: Five cell lines viability, CellTiter-Glo ATP luminescence, 48-72 h; max response: stronger effect = lower value
Procedure, shortened: as §1

[6] = system: HACAT; assay: qHTS assay to identify novel small-molecules to repurpose for Merkel cell carcinoma treatment (AID 1296009); settings: MCC and control cell lines, CellTiter-Glo viability, 72 h; at 44.8 µM (top of the series) unless noted; further: nearly all actives have a fitted effect of over 60% in size
Procedure, shortened: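 qHTS format: cells treated with library compounds in DMSO across 8 (NPC) or 11 (MIPE) concentrations. Readout after 72 hr at 37 degree celsius was CellTiter-Glo luminescence.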

[7] = system: C33A; assay: Primary qHTS to identify gynecologic anti-cancer compounds using libraries of approved drugs and bioactive compounds (AID 1345084); settings: Gynecologic cancer cell panel viability, ATPlite luminescence, 48 h; series mostly up to 57.5 µM; further: on the % scale 0 is the no-effect control and ±100 the full control effect; nearly all actives have a fitted effect of over 55% in size
Procedure, shortened: (§2)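 Cell viability after 48 h drug treatment, ATPlite luminescence readout; five doses.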

[8] = system: CAOV3; assay: as above; settings: Gynecologic cancer cell panel viability, ATPlite luminescence, 48 h; series mostly up to 57.5 µM
Procedure, shortened: as §2

[9] = system: CASKI; assay: as above; settings: Gynecologic cancer cell panel viability, ATPlite luminescence, 48 h; series mostly up to 57.5 µM
Procedure, shortened: as §2

[10] = system: Es-2; assay: as above; settings: Gynecologic cancer cell panel viability, ATPlite luminescence, 48 h; series mostly up to 57.5 µM
Procedure, shortened: as §2

[11] = system: HeLa; assay: as above; settings: Gynecologic cancer cell panel viability, ATPlite luminescence, 48 h; series mostly up to 57.5 µM
Procedure, shortened: as §2

[12] = system: Hek293T; assay: as above; settings: Gynecologic cancer cell panel viability, ATPlite luminescence, 48 h, control line for the selectivity index; series mostly up to 57.5 µM
Procedure, shortened: as §2

[13] = system: JEG-3; assay: as above; settings: Gynecologic cancer cell panel viability, ATPlite luminescence, 48 h; series mostly up to 57.5 µM
Procedure, shortened: as §2

[14] = system: OV90; assay: as above; settings: Gynecologic cancer cell panel viability, ATPlite luminescence, 48 h; series mostly up to 57.5 µM
Procedure, shortened: as §2

[15] = system: PA-1; assay: as above; settings: Gynecologic cancer cell panel viability, ATPlite luminescence, 48 h; series mostly up to 57.5 µM
Procedure, shortened: as §2

COc1c2cc(c(O)c1OC)CCCCC(O)CCc1ccc(O)c-2c1 (stereo not given)
inactive: max response [1] -1.76% | max response [2] -0.95% | outcome [3] | max response [4] 2.35% | max response [5] -4.18% | outcome [6] | Potency [7] | Potency [8] | outcome [9] | Potency [10] | Potency [11] | Potency [12] | Potency [13] | Potency [14] | Potency [15]

CCC(C)/C=C(C)/C=C/C1=CC2=C(Cl)C(=O)C(C)(OC(C)=O)C(=O)C2=CN1C(CCCN=C(N)N)C(=O)O (stereo not given)
inactive: max response [1] -3.35% | max response [2] 3% | outcome [3] | max response [4] 7.97% | max response [5] -0.868% | outcome [6] inactive [at 17.4 µM] | Potency [7] | Potency [8] | outcome [9] | Potency [10] | Potency [11] | Potency [13] | Potency [14]

COC(=O)C1C(c2ccc(O)cc2)C(C(=O)O)C1c1ccc(O)cc1 (stereo not given)
inactive: max response [1] -7.64% | max response [2] -2.14% | outcome [3] | max response [4] 7.92% | max response [5] -3.05% | outcome [6] | Potency [7] | Potency [8] | outcome [9] | Potency [10] | Potency [11] | Potency [12] | Potency [13] | Potency [14] | Potency [15]

C/C1=C\CC(C)(C)/C=C/C/C(C(=O)O)=C/CC1
inactive: max response [1] -3% | max response [2] -13.3% | outcome [3] | max response [4] -12.2% | outcome [5] | outcome [6] | Potency [7] | Potency [8] | outcome [9] | Potency [10] | Potency [11] | Potency [12] | Potency [14] | Potency [15]

COc1cc(O)c(C(=O)O)c(CCc2ccccc2)c1
inactive: max response [1] -1.14% | max response [2] -6.57% | outcome [3] | max response [4] 9.04% | max response [5] -0.163% | outcome [6] | Potency [7] | Potency [8] | outcome [9] | Potency [10] | Potency [11] | Potency [12] | Potency [13] | Potency [14] | Potency [15]

CC(C)/C=C1/NC(=O)C(C(C)C)n2c1nc1c(O)cccc1c2=O (stereo not given)
inactive: outcome [1] | max response [2] -10.9% | outcome [3] | max response [4] 3.96% | max response [5] -2.82% | outcome [6] | Potency [7] | Potency [8] | outcome [9] | Potency [10] | Potency [11] | Potency [12] | Potency [13] | Potency [14] | Potency [15]

CC1C(O)C(O)C2C(C(=O)OCCc3ccc(O)cc3)=COC(O[C@@H]3O[C@H](CO)[C@@H](O)[C@H](O)[C@H]3O)C12 (stereo not given in full)
inactive: outcome [1] | max response [2] -0.685% | outcome [3] | max response [4] -9.14% | max response [5] 2.97% | outcome [6] inactive [at 17.4 µM] | Potency [7] | Potency [8] | outcome [9] | Potency [10] | Potency [11] | Potency [12] | Potency [13] | Potency [14] | Potency [15]

COC(=O)C1=CO[C@@H](O[C@@H]2O[C@H](CO)[C@@H](O)[C@H](O)[C@H]2O)[C@H]2[C@@H]1C=C[C@]21C=C([C@H](C)OC(=O)/C=C/c2ccc(O[C@@H]3O[C@H](CO)[C@@H](O)[C@H](O)[C@H]3O)cc2)C(=O)O1
inactive: max response [1] -2.8% | max response [2] 4.82% | outcome [3] | max response [4] 9.99% | outcome [5] | outcome [6] inactive [at 17.4 µM] | Potency [7] | outcome [9] | Potency [10] | Potency [11] | Potency [12] | Potency [13] | Potency [14]
